Data published in PubChem BioAssay (NCI).
Values joined by “and” are separate entries in the source; they are usually repeats but may differ in a detail not shown here. Equal entries are not always repeated. The panel holds about 79,000 compounds, 15% with a hit somewhere; the sample as a whole holds those more often. More than one record can exist for a structure, and the calls need not agree. Active and inactive are the calls of the source. Rule as the data show it: active = growth inhibition above about 70%; inactive = the rest.

Legend:
[1] = NCI Yeast Anticancer Drug Screen. Data for the rad50 strain (AID 155);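 also: 0% = growth of vehicle-only cultures of the same strain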; details: S. cerevisiae rad50 strain growth inhibition, stronger effect = higher value
Procedure, shortened: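 Yeast carrying a defined DNA repair defect were exposed to test compounds, and growth was compared with vehicle-treated controls to give percent inhibition.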

[2] = NCI Yeast Anticancer Drug Screen. Data for the mec2-1 strain (AID 157); details: S. cerevisiae mec2-1 strain, stronger effect = higher value
Procedure, shortened: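 Test agents were screened against the mec2-1 yeast strain, with defined DNA repair or cell cycle alteration. Growth was scored as inhibition against vehicle-only controls.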

[3] = NCI Yeast Anticancer Drug Screen. Data for the sgs1 mgt1 strain (AID 161);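 also: 0% = growth of cultures given vehicle only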; details: S. cerevisiae sgs1 mgt1 strain, stronger effect = higher value
Procedure, shortened: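 Inhibition of yeast growth, normalised to vehicle-treated controls, is reported for a strain bearing genetic alterations in DNA damage repair.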

[4] = NCI Yeast Anticancer Drug Screen. Data for the cln2 rad14 strain (AID 165);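 also: 0% = growth equal to vehicle treated cultures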; details: S. cerevisiae cln2 rad14 strain, stronger effect = higher value
Procedure, shortened: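 Growth of compound-exposed yeast (cln2 rad14 genotype) measured and expressed as inhibition relative to vehicle.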

[5] = NCI Yeast Anticancer Drug Screen. Data for the bub3 strain (AID 167); details: S. cerevisiae bub3 mutant strain, stronger effect = higher value
Procedure, shortened: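 Compounds were applied to a genetically altered yeast strain carrying a cell-cycle control defect. Growth inhibition was scored against vehicle-treated controls.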

[6] = NCI Yeast Anticancer Drug Screen. Data for the mlh1 rad18 strain (AID 175); details: S. cerevisiae mlh1 rad18 strain growth inhibition, stronger effect = higher value
Procedure, shortened: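 In this whole-cell yeast screen, a strain with altered DNA damage repair is challenged with compound, and its growth is measured against matched vehicle-treated controls.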

[7] = at 5.0 µM (retest, dose inferred, filed as 0.5)
[8] = at 50.0 µM (retest, dose inferred, filed as 5.0)

SMILES | growth inhibition [1, 7] | growth inhibition [1, 8] | growth inhibition ([1]; at 50.0 µM) | growth inhibition [2, 7] | growth inhibition [2, 8] | growth inhibition ([2]; at 50.0 µM) | growth inhibition [3, 7] | growth inhibition [3, 8] | growth inhibition ([3]; at 50.0 µM) | growth inhibition [4, 7] | growth inhibition [4, 8] | growth inhibition ([4]; at 50.0 µM) | growth inhibition [5, 7] | growth inhibition [5, 8] | growth inhibition ([5]; at 50.0 µM) | growth inhibition [6, 7] | growth inhibition [6, 8] | growth inhibition ([6]; at 50.0 µM)
NC1=C(Cl)C(=O)c2ccccc2C1=O | 6% (inactive) and 9% (inactive) | 97% (active) and 99% (active) | 87.5% (active) and 98.2% (active) | 0% (inactive) and -30% (inactive) | 93% (active) and 98% (active) | 79.8% (active) and 93.6% (active) | 7% (inactive) and 10% (inactive) | 95% (active) and 97% (active) | 91.4% (active) and 97.8% (active) | 15% (inactive) and 4% (inactive) | 61% (inactive) and 97% (active) | 76.7% (active) and 78.8% (active) | 16% (inactive) and 7% (inactive) | 97% (active) and 98% (active) | 84.3% (active) and 95.5% (active) | 8% (inactive) and 7% (inactive) | 96% (active) and 98% (active) | 88.5% (active) and 95.5% (active)
COc1ccc2c(c1)c[n+](C)c1c3cc(OC)c(OC)cc3ccc21 | 17% (inactive) | 23% (inactive) | 5.2% (inactive) and 37.6% (inactive) | 23% (inactive) | 20% (inactive) | 2.8% (inactive) and 35.4% (inactive) | -21% (inactive) | 47% (inactive) | 43.2% (inactive) and 48.9% (inactive) | -12% (inactive) | -8% (inactive) | 34.6% (inactive) and 13.8% (inactive) | 8% (inactive) | 61% (inactive) | 25.9% (inactive) and 19.1% (inactive) | 16% (inactive) | 19% (inactive) | -19.9% (inactive) and 32.5% (inactive)
C=CCOC(=O)c1ccc(C(=O)OCC=C)cc1 | -5% (inactive) | -77% (inactive) | 50.6% (inactive) | -11% (inactive) | -32% (inactive) | 52.2% (inactive) | -1% (inactive) | -13% (inactive) | 78.5% (active) | 4% (inactive) | -26% (inactive) | 39.4% (inactive) | 6% (inactive) | -53% (inactive) | 44.8% (inactive) | 0% (inactive) | -41% (inactive) | 64.3% (inactive)
[N-]=[N+]=CC(=O)OCC1NC(=O)C(COC(=O)C=[N+]=[N-])NC1=O (centres undefined) | 5% (inactive) | -1% (inactive) | -10.3% (inactive) and 80.2% (active) | 2% (inactive) | 6% (inactive) | -20.1% (inactive) and 85.7% (active) | -1% (inactive) | 3% (inactive) | 12.6% (inactive) and 71.3% (active) | -2% (inactive) | -7% (inactive) | 6.1% (inactive) and 76% (active) | -1% (inactive) | -2% (inactive) | 3.8% (inactive) and 85.3% (active) | 2% (inactive) | 1% (inactive) | 4.15% (inactive) and 86.6% (active)
COc1cc2c3c(c1)SCCC(=O)N3CCN2 | 17% (inactive) | 17% (inactive) | 71.7% (active) | 4% (inactive) | 4% (inactive) | 81.2% (active) | 15% (inactive) | 15% (inactive) | -22.6% (inactive) | -4% (inactive) | -4% (inactive) | 80.4% (active) | 0% (inactive) | 0% (inactive) | 73.3% (active) | 14% (inactive) | 14% (inactive) | 45.7% (inactive)
CC[N+](CC)=c1ccc2nc3c(cc(N)c4ccccc43)oc-2c1 | -8% (inactive) | 42% (inactive) | 71.5% (active) and -20.9% (inactive) | -1% (inactive) | 39% (inactive) | 52.5% (inactive) and -17.7% (inactive) | -9% (inactive) | 42% (inactive) | 38.1% (inactive) | -14% (inactive) | 7% (inactive) | 38% (inactive) | -4% (inactive) | 19% (inactive) | 63% (inactive) | -6% (inactive) | 27% (inactive) | 68.8% (inactive) and -28.9% (inactive)
OC1CC2CCCC(C1)C2 (centres undefined) | -2% (inactive) | 3% (inactive) | -17.8% (inactive) | 4% (inactive) | 1% (inactive) | 17.8% (inactive) | -2% (inactive) | 3% (inactive) | -12.2% (inactive) | -5% (inactive) | -3% (inactive) | 72.5% (active) | 0% (inactive) | -10% (inactive) | -18.6% (inactive) | -1% (inactive) | -2% (inactive) | -1.65% (inactive)
Nc1ccc(N=Nc2ccccc2)c(N)n1 | -166% (inactive) | -14% (inactive) | 38.1% (inactive) and 16.4% (inactive) | -54% (inactive) | -20% (inactive) | 30.4% (inactive) and 10.7% (inactive) | -73% (inactive) | 4% (inactive) | 28.6% (inactive) and 5.05% (inactive) | -72% (inactive) | 10% (inactive) | 9.05% (inactive) and 19.2% (inactive) | -71% (inactive) | -26% (inactive) | 27.2% (inactive) and 3.75% (inactive) | -130% (inactive) | -25% (inactive) | 57.1% (inactive) and 7.85% (inactive)
